DT40 TDP1 CPT = growth inhibition of DT40 Tdp1-/-;hTDP1 cells with camptothecin (screen for TDP1 inhibitors); 12% of 420,000 active; chicken DT40 Tdp1-/-;hTDP1 cells + 20 nM CPT, ATP luminescence, 48 h; Potency, µM (highest dose often 46.2 µM), for inactives: top-dose activity change, negative = growth inhibition, hits mostly inhibitors; note: potency is the fitted concentration of half-maximal effect; nearly all actives have a fitted effect of over 55% in size
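Chicken DT40 Tdp1-/- cells complemented with human TDP1, 400 cells/well, exposed to compounds plus 20 nM camptothecin for at least 48 h at 37 C; viability read as ATP content by CellTiter-Glo luminescence.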
12-LOX inh = inhibitors of human 12S-lipoxygenase ALOX12 | 1.1% of 580,000 active | Potency, µM (highest dose often 108 µM), inactives show at the top dose activity change, negative = inhibition, actives largely listed as inhibitors | purified 12hLO, xylenol orange hydroperoxide absorbance; note: potency is the fitted concentration of half-maximal effect
Target sequence (P18054 whole entry, looked up): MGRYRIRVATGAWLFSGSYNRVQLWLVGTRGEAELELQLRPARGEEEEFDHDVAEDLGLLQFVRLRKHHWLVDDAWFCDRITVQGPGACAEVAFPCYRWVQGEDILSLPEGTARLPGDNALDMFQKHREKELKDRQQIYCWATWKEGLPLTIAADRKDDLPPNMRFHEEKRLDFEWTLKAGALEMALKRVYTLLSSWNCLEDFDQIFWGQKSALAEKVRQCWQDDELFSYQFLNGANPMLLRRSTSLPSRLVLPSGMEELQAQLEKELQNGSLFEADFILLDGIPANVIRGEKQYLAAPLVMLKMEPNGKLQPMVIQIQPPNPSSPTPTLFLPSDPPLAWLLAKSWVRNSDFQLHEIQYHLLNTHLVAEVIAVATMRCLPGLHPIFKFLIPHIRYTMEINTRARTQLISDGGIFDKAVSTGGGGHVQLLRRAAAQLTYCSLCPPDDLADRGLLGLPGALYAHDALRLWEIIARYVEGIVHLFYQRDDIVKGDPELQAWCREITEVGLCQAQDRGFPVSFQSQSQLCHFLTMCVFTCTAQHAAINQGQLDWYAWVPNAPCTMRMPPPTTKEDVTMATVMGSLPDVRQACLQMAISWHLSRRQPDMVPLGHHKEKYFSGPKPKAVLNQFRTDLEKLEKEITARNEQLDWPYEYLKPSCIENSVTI
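Purified human 12hLO at 150 nM in 25 mM Hepes, 0.01% Triton X-100, pH 7.0, preincubated 15 min at room temperature with compound. Reaction started with 40 uM arachidonic acid, 30 min at room temperature. Hydroperoxide measured by Fe-xylenol orange, 573/405 nm absorbance ratio.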
TDP1 cell noCPT = qHTS for Inhibitors of human tyrosyl-DNA phosphodiesterase 1 (TDP1): qHTS in cells in absence of CPT; Potency, µM (titrated, usually from 46.2 µM), for the others: top-dose activity change, negative = growth inhibition, actives largely listed as inhibitors; DT40 Tdp1-/- hTDP1 cells, no CPT, ATP luminescence, 48 h; 15% of 420,000 active; note: potency is the fitted concentration of half-maximal effect; nearly all actives have a fitted effect of over 55% in size
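No-CPT arm: Tdp1-/-;hTDP1 DT40 cells (400/well) plus compounds, incubated ≥48 hr at 37 °C. Readout CellTiter-Glo luminescence.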
HT1080NT lethal = kills 2HG-producing HT-1080-NT fibrosarcoma cells | AID 686970 | Potency, µM (top dose mostly 46.1 µM), for the others: at the highest dose activity, negative = less viability, actives largely listed as cytotoxic | HT-1080-NT fibrosarcoma viability, CellTiter-Glo ATP luminescence, 48 h | 1.6% of 360,000 active;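 note: NT is the 2HG producing partner of a matched IDH1 knockdown line; potency is the fitted concentration of half-maximal effect; 0% = DMSO-treated cells and -100% = media-only wells without cells; nearly all actives have a fitted effect of over 55% in size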
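Viability of the 2HG-overproducing fibrosarcoma line after 48 hours of compound exposure at 37 degrees C was determined by luminescence with CellTiter-Glo, and concentration-effect curves were then fitted and categorized.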
HT1080 IDH1KD tx = HT-1080 IDH1 knockdown cell toxicity (counter line) | HT-1080 IDH1 knockdown viability, ATP luminescence, 48 h | Potency, µM (top dose mostly 46.1 µM), for inactives: at the highest dose activity, negative = toxicity, actives largely listed as cytotoxic | 2% of 360,000 active;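 note: potency is the fitted concentration of half-maximal effect; 0% = DMSO wells and -100% = cell-free medium wells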
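Viability of IDH1-knockdown HT-1080 fibrosarcoma cells was assessed by CellTiter-Glo after 48 h at 37 °C with titrated compound; concentration-effect curves were classified by fit quality and response size.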
IL1B secr inh = inflammasome signaling inhibition, IL-1 beta readout | 4.7% of 360,000 active | activity change, % at 57.5 µM | THP-1 LPS/ATP IL-1B secretion, AlphaLISA, 16 h; hits give low values | AID 743279; in the data active = activity change below about -50%; inconclusive = mostly about -30% to -49%
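THP-1 cells pretreated 1 hr with compounds (up to 57.5 uM final), then stimulated with LPS (250 ng/mL final) plus ATP (1.25 mM final); secreted IL-1B measured by AlphaLISA after 16 hr, decreased signal indicating inhibition.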
* hit, by the source's call; ? = inconclusive; nt = no result shown; [ ] = remark or other dose. Shown is part of a subset that was picked to be rich in hits. Unless noted, calls come from the whole dose curve; as a rule, active = well fitted curve in the direction sought with a large enough effect; inconclusive = small, poorly fitted or top-dose-only effect, or another doubt; inactive = no such curve, though single readings can be large; an effect the other way counts as inactive or inconclusive. Unless noted, % is set by controls: 0 for no effect and ±100 for the full control effect.

SMILES	DT40 TDP1 CPT	12-LOX inh	TDP1 cell noCPT	HT1080NT lethal	HT1080 IDH1KD tx	IL1B secr inh
Cn1c(NC(=O)c2cccc(Cn3cc(Cl)cn3)c2)nc2ccccc21	?	7%	?	-7%	-23%	-13
Cc1ccc(NC(=O)C(C)c2ccc([N+](=O)[O-])cc2)cc1Cl (stereo unspecified)	?	-12%	?	?	?	-104*
COc1ccc(-c2ccc(CN3C(C(C)C)C(=O)N(Cc4cn(CC5CCCCC5)nn4)CCS3(=O)=O)cc2)cc1 (stereo unspecified)	15µM*	-1%	16µM*	-19%	-27%	-6
CCOC(=O)c1[nH]c2ccc(Br)cc2c1NC(=O)CCN1CCC(C)CC1	?	0%	18µM*	?	?	-15
Cc1cc(N2CCN(C)CC2)nc2ccc(NC(=O)Nc3cccc(Cl)c3)cc12	8.2µM*	?	4.6µM*	nt	nt	nt
CCOc1cc(/C=N/NC(=O)Cc2ccc(C(F)(F)F)cc2[N+](=O)[O-])ccc1O	-14%	6%	-11%	-20%	-18%	11
Fc1ccc(Nc2nc(Oc3ccccc3F)nc(N3CCCC3)n2)cc1	-28%	-12%	?	-1%	2%	-53*
Fc1ccc(NC(=S)NCCc2ccc(Cl)cc2)cc1	?	-25%	23µM*	-7%	-3%	0
COc1cc(OC)c(/C=C/c2c3ccccc3cc[n+]2C)c(OC)c1	0.32µM*	nt	0.089µM*	nt	nt	nt
Cc1ccc(CN2C(=O)C(O)(CC(=O)c3ccc(C)cc3)c3ccccc32)cc1 (stereo unspecified)	5.8µM*	?	2.6µM*	nt	nt	nt
CCCCc1c(O)nc(SCC(=O)c2ccccc2)n(-c2ccccc2)c1=O	2.9µM*	0%	2.6µM*	2%	7%	25
CN(C)c1ccc(/C=C2\N=C(c3ccc(Cl)c([N+](=O)[O-])c3)NC2=O)cc1	?	-13%	10µM*	-1%	3%	-3
COc1ccc(NC(=O)c2cc(-c3ccncc3)nc3ccccc23)c(OC)c1	?	-6%	?	?	?	-20
CCOc1ccc2ncc(S(=O)(=O)c3ccccc3)c(N3CCCCC3)c2c1	nt	-22%	nt	nt	nt	nt
Cc1oc2c(Cl)c(Cl)c(O)c(CN(C)C)c2c1C(=O)c1ccc(Cl)cc1	?	0%	?	-19%	-10%	-25
CCOc1ccc(NC(=O)c2c(Nc3ccc(OC)cc3OC)sc(C(=O)c3ccc(Cl)cc3)c2N)cc1	12µM*	-5%	13µM*	nt	nt	nt
CC(=O)Nc1ccc(NC(=O)c2cc(C)nc3ccccc23)cc1	nt	5%	nt	nt	nt	nt
O=C1Nc2ccccc2-n2nnnc2C1N1CCN(c2ccc(C(F)(F)F)cc2[N+](=O)[O-])CC1 (stereo unspecified)	23µM*	0%	16µM*	?	?	1
Cc1cc(C(=O)CCl)c(C)n1-c1cccc([N+](=O)[O-])c1	1.5µM*	?	2.3µM*	?	?	-100*
Cc1ccc(S(=O)(=O)N(C)c2ccc(C(=O)Nc3ccc(C)cn3)cc2)cc1	?	-7%	?	-27%	-21%	?
CC(C)(C)NC(=O)C(c1ccc(C#N)cc1)n1c(=O)c(-c2ccccc2)nc2ccccc21 (stereo unspecified)	?	-7%	?	-17%	-16%	-17
O=C(CNC(=O)NCCc1ccccc1)NCC(F)(F)F	nt	-42%	nt	nt	nt	nt
CC(=O)c1ccc(NC(=O)c2nc(-c3ccccc3)n(-c3ccc(C)cc3)n2)cc1	?	-19%	18µM*	nt	nt	nt
CCN1C(=O)c2ccccc2S(=O)c2ccc(C(=O)N3CCCC3)cc21 (stereo unspecified)	-10%	-6%	?	12%	-7%	-11
CCCC(=O)NC1CCN(C(=O)N2CC3CC(C2)[C@H]2CCCC(=O)N2C3)CC1 (stereo partly specified)	nt	19%	nt	nt	nt	nt
SMILES	DT40 TDP1 CPT	12-LOX inh	TDP1 cell noCPT	HT1080NT lethal	HT1080 IDH1KD tx	IL1B secr inh
COc1ccc(-c2ccnc(-c3ccc(O)cc3)n2)cc1	1.6µM*	-18%	1.8µM*	4.1µM*	1.5µM*	0
O=C(NCc1cccnc1)C1CCN(Cc2cc3ccccc3n2Cc2ccccc2)CC1	?	-3%	13µM*	nt	nt	nt
Cc1cnc(C)c(-c2ccc(F)c3c2OC(CNC(=O)/C=C/c2cccs2)C3)n1 (stereo unspecified)	?	6%	21µM*	nt	nt	nt
COc1ccccc1C(CCNCc1ccc(N(C)C)cc1)c1ccc(OC(C)C)cc1 (stereo unspecified)	21µM*	?	7.3µM*	?	?	-101*
CC(C)C(=O)Nc1c(C(=O)N2CCN(c3ccccc3F)CC2)oc2ccccc12	10µM*	1%	12µM*	nt	nt	nt
CN1CCc2[nH]cnc2C12CCN(C(=O)c1cc(=O)[nH]c3ccccc13)CC2	nt	13%	nt	nt	nt	nt
O=C(NCC1Cn2cccc2CN1Cc1ccccc1)c1ccoc1 (stereo unspecified)	nt	146%	nt	nt	nt	nt
Cc1ccc(C(=O)N2CCC(N3C(=O)CCC3C(=O)NC(C)C)CC2)c(C)c1 (stereo unspecified)	nt	-18%	nt	nt	nt	nt
N#CC(c1nc2ccccc2nc1N1CCOCC1)S(=O)(=O)c1ccccc1 (stereo unspecified)	-7%	?	29µM*	-6%	1%	nt
COc1ccc(CN2CCN(S(=O)(=O)c3cc(OC)ccc3OC)CC2)cc1	nt	-13%	nt	nt	nt	nt
O=C(OCc1nc2ccc(Cl)cc2n1CCO)c1ccccc1	-5%	-25%	-27%	1%	11%	20
Cc1ccc(S(=O)(=O)N(Cc2ccccc2)c2ccccc2C(=O)Nc2ccccc2C(=O)NCc2ccco2)cc1	23µM*	1%	?	0%	-5%	-9
CC(=O)c1cccc(NS(=O)(=O)c2ccc(C)cc2)c1	nt	-2%	nt	nt	nt	nt
Fc1ccc2nc(CO[C@H]3CN(Cc4ccncc4F)C[C@H]3F)[nH]c2c1	nt	38%[176 µM]	nt	nt	nt	nt
COc1ccc(CNC(=O)c2c(O)c3cc(OC)c(OC)cc3[nH]c2=O)cc1OC	-15%	0%	-2%	17%	20%	0
O=C([C@H]1C[C@H](Oc2ccccc2)CN1C(=O)CC1CCCC1)N1CCOCC1	nt	-2%	nt	nt	nt	nt
CCOc1ccccc1N1CC(O)=C(c2nc3ccccc3s2)C1=N	3.3µM*	-2%[57.4 µM]	4.1µM*	2.8µM*	2.8µM*	13
COCCc1nncn1C1CCN(S(=O)(=O)c2cc(F)ccc2F)CC1	nt	13%	nt	nt	nt	nt
CN1CCC(NC(=O)c2ccc3c(c2)n(Cc2ccc(F)cc2)c(=O)c2ccnn23)CC1	nt	20µM*	nt	nt	nt	nt
